# LDHA inh: qHTS assay for inhibitors of human lactate dehydrogenase; purified LDHA, NADH/diaphorase-resazurin fluorescence; stronger effect = lower value; L-lactate dehydrogenase A chain (Homo sapiens), P00338; activity change, % (values are at about 110 or 230 µM); 0.15% of 480,000 active; in the data active = activity change below about -30%; inconclusive = mostly about -25% to -30%;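 also: plate controls were DMSO wells for no effect and wells without enzyme for full effect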
#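 Enzyme activity of human lactate dehydrogenase 5 (2 nM; 0.06 mM NADH, 0.2 mM pyruvate, 5 min, RT) is measured via a resazurin/diaphorase fluorescence readout of residual NADH.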
# ALOX12 inh: Primary qHTS assay for inhibitors of human arachidonate 12S-lipoxygenase (ALOX12): Round 2. purified 12hLO, xylenol orange hydroperoxide absorbance. Polyunsaturated fatty acid lipoxygenase ALOX12 (Homo sapiens), P18054. Potency, µM (series often up to 108 µM), for inactives: top-dose activity change, negative = inhibition, hits mostly inhibitors. 1.1% of 580,000 active. AID 1671190, 2021; also: potency is read from the fitted curve at half-maximal effect; % is scaled to controls: 0 for no effect and ±100 for the full control effect
# Target sequence (P18054 whole entry, looked up): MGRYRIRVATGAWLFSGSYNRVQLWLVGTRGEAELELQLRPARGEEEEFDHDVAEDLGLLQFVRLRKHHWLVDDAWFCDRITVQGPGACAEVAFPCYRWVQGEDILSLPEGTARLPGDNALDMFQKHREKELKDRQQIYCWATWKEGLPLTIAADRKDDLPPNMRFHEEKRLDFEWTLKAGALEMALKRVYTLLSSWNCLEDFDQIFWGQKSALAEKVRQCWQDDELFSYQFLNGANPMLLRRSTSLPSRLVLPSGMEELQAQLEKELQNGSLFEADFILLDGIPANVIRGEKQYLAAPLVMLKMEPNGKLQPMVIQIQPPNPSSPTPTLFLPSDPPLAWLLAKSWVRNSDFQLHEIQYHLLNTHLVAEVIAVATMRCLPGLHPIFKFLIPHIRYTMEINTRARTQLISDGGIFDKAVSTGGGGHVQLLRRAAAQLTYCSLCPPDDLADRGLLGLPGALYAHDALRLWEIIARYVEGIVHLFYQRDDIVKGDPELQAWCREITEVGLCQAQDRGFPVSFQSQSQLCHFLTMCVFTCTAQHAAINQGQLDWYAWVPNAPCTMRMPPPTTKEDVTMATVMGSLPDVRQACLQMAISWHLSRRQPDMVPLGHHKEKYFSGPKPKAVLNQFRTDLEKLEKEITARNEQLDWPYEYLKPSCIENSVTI
#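 Purified human 12hLO (150 nM final) in 25 mM Hepes, 0.01% Triton X-100, pH 7.0 was preincubated 15 min at room temperature with compound. Then 40 uM arachidonic acid was added, 30 min. Hydroperoxide was read by Fe-XO absorbance ratio 573/405 nm.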
# Nrf2 activator: qHTS of Nrf2 Activators | AREc32 ARE-luciferase reporter (MCF7-derived line), luminescence, 24 h | Potency, µM (doses to about 46.1 µM), without a hit: at the top dose activation, hits mostly activators | 0.31% of 410,000 active | AID 624171, 2012; also: potency is read from the fitted curve at half-maximal effect; % of control where 0% means no effect; nearly all actives have a fitted effect of over 65% in size
#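 ARE-driven firefly luciferase activity in AREc32 cells measured after a 24 hr compound exposure at 37 deg C, using Steady-Glo reagent and a 30 min room-temperature hold.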
# A549 tox: Nrf2 qHTS screen for inhibitors: counterscreen for cytotoxicity | A549 ARE-Fluc cells, CellTiter-Fluor viability, 18-24 h | Potency, µM (doses to about 46 µM), for the others: at the top dose activity change, negative = cytotoxicity, hits mostly inhibitors | 0.16% of 390,000 active; also: potency is read from the fitted curve at half-maximal effect; % is scaled to controls: 0 for no effect and ±100 for the full control effect
#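 A549 ARE_Fluc cells in 5% FBS OPTI-MEM were exposed to compounds in concentration-response for 18-24 h at 37 deg C. Viability was read by CellTiter-Fluor fluorescence (Ex 405/Em 525) after 30 min, before the luciferase read.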
# Nrf2 block: Nrf2 qHTS screen for inhibitors; A549 ARE-Fluc reporter, luciferase luminescence, 18-24 h; Potency, µM (titrated, usually from 46 µM), inactives show top-dose activity change, negative = inhibition, most hits filed as inhibitors; 2.1% of 360,000 active; also: potency is read from the fitted curve at half-maximal effect; % is scaled to controls: 0 for no effect and ±100 for the full control effect; nearly all actives have a fitted effect of over 60% in size
#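 A549 ARE_Fluc cells (5000/well, 5% FBS OPTI-MEM) pre-incubated 2 h, then treated with compounds 18-24 h at 37C/5% CO2 in concentration-response. CellTiter-Fluor viability read first; BugLite luciferase luminescence after 15 min at room temperature gives Nrf2 activity.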
# IDH1 R132H inh: qHTS for Inhibitors of mutant isocitrate dehydrogenase 1 (IDH1): qHTS. Isocitrate dehydrogenase [NADP] cytoplasmic (Homo sapiens), O75874. IDH1-R132H enzyme, NADPH consumption, diaphorase/resazurin fluorescence. Potency, µM (doses to about 76.6 µM), inactives show top-dose activity change, negative = inhibition, hits mostly inhibitors. 0.093% of 390,000 active. AID 602179, 2012; also: potency is read from the fitted curve at half-maximal effect; % is scaled to controls: 0 for no effect and ±100 for the full control effect; nearly all actives have a fitted effect of over 65% in size
#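 IDH1-R132H (0.5 ug/mL dispensed) in pH 7.5 Tris buffer was preincubated 30 min with compound, then given a substrate mix of 0.016 mM NADPH and 2 mM alpha-KG for 80 min at room temperature; remaining NADPH was read by diaphorase/resazurin fluorescence.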
# * marks the source's active call; other numbers are inactive results; ? = inconclusive; . = no result given; ! = not confirmed by another sample; [ ] = dose if it differs, or a comment. Most compounds without a hit are left out; they make up all but 2.7% or so of the library. Unless noted, calls follow the shape of the dose curve; as a rule, active = well fitted curve in the direction sought with a large enough effect; inconclusive = small, poorly fitted or top-dose-only effect, or another doubt; inactive = no such curve, though single readings can be large; an effect the other way counts as inactive or inconclusive.
SMILES,LDHA inh,ALOX12 inh,Nrf2 activator,A549 tox,Nrf2 block,IDH1 R132H inh
Cc1ccc(C(C)NC(=O)C2CCCCC2)cc1C (stereo not given),-1,42%,.,.,.,.
Cc1coc2c1C(=O)C(=O)c1c-2ccc2c1CCCC2(C)C,15,24µM*!,4%,-28%,?,10%
CN(C)C(=O)CNC(=O)c1cc2occc2n1Cc1ccccc1,-2,?,.,.,.,.
NS(=O)(=O)c1ccc(Nc2nc(-c3ccc(F)cc3)cs2)cc1,1,40µM*,5%,-27%,?,4%
NCCCC[C@@H]1NC(=O)[C@H](CCC(=O)O)NC(=O)c2cc([N+](=O)[O-])cc(I)c2SC[C@@H](C(=O)NCC(N)=O)NC1=O,5,40µM*,0%,-1%,1%,6%
CC(OC(=O)c1cc(=O)c2ccccc2o1)C(=O)Nc1cccc(C(F)(F)F)c1 (stereo not given),-3,?,.,.,.,.
CCC(=O)OCC(=O)C1(OC(=O)CC)[C@H](C)C[C@H]2[C@H]3[C@H]([C@@H](O)C[C@@]21C)[C@@]1(C)C=CC(=O)C=C1C[C@H]3Cl (stereo not given in full),-8,-4%,0%,-8%,0.052µM*,17%
COc1cccc(Nc2ccc([N+](=O)[O-])c3nonc23)c1,1,0%,7%[9.22 µM],18µM*,?,-12%
N#CCCN1CCN(Cn2c3ccccc3c3ccccc32)CC1,-2,57%,0%,3%,-1%,7%
O=C1CCCC2=C1C(c1ccc(Br)cc1)c1c([nH]c(=S)[nH]c1=O)N2 (stereo not given),-13,?,0%,-2%,0%,2%
CC(C)C(=O)N1CCN(c2ccccc2NC(=S)NC(=O)c2cccs2)CC1,1,?,3%,10%,?,0%
O=C(c1cc(COc2c(F)cccc2F)on1)N1CCC(c2ccncc2)CC1,-5,-18%,3%,-19%,7.3µM*,2%
CCC(C(=O)Nc1cccc(Cl)c1)n1nc(-c2ccc(C)cc2)ccc1=O (stereo not given),3,?,.,.,.,.
N#CC1=C(N)OC(c2ccccc2)=C(C(=O)c2ccccc2)C1c1ccccc1 (stereo not given),6,?,.,.,.,.
C/C(=N/NC(=S)NCc1ccccc1)c1ccc(-c2ccccc2)cc1,-1,?,.,.,.,.
O=C(CCSc1nc2cc(Cl)ccc2s1)NC1CCCCC1,8,1%,.,.,.,.
Cc1cccnc1-n1c(C)c(C)c2c1ncn1nc(CSc3nc4ccccc4o3)nc21,10,3%,.,.,.,.
O=S(=O)(Nc1c(S(=O)(=O)c2ccccc2)c2nc3ccccc3nc2n1C1CCCCC1)c1ccccc1,28,40µM*,0%,-24%,?,9%
Cc1nc2cc(NC(=O)COc3cc(Cl)ccc3Cl)ccc2o1,8,3%,.,.,.,.
CCOc1ccc(-c2nc(CN3CCN(C(=O)Nc4cccc(OC)c4)CC3)c(C)o2)cc1,5,-13%,.,.,.,.
COc1ccc(-c2cc(C(=O)NNC(=S)NC(=O)c3c(-c4ccccc4)noc3C)[nH]n2)cc1,-12,11µM*,0%,-10%,7%,1%
Nc1c(-c2ccccc2)c(CSc2nc3ccccc3[nH]2)nn1-c1cccc(Cl)c1,0,6%,6%,-18%,23µM*,2%
O=C(CCc1nc2ccccc2c(=O)[nH]1)Nc1nc(-c2cccs2)cs1,-9,.,10µM*,-1%,2%,4%
Cn1nccc1NC(=O)Nc1cccc(Cl)c1Cl,3,81%,4%,-1%,16µM*,3%
Cc1cccc(S(=O)(=O)Nc2nc3ccccc3nc2NCc2ccco2)c1,-1,?,27%,4%,?,-1%
SMILES,LDHA inh,ALOX12 inh,Nrf2 activator,A549 tox,Nrf2 block,IDH1 R132H inh
CC(C)(C)c1ccc(NC(=O)CSc2nnc3scc(-c4ccccc4)n23)cc1,-6,-20%,1%,-1%,16µM*,.
Cn1nc(C(=O)NCc2ccc(F)cc2)c2c1-c1ccccc1S(=O)(=O)C2,-9,52%,-4%,-10%,10µM*,-10%
CCCNC(=O)COC(=O)c1csc(NCc2ccccc2)n1,0,?,.,.,.,.
CCc1nn(C(C)C(=O)N2CCN(c3ccccc3)CC2)c(=O)c2cc3occc3n12 (stereo not given),-2,0%,0%,0%,-16%,4%
COc1ccc(NC(=O)CCSc2nc(-c3ccco3)cc(C(F)(F)F)n2)cc1OC,10,27%,1%,-10%,-8%,0%
COc1ccc(O)c(O)c1/C=C1\[C@@H](C)CCC2C(C)(C)CCC[C@]12C (stereo not given in full),.,2.2µM*,.,.,.,.
Cc1nn(-c2ccccc2)c(Cl)c1C(=O)NC1CCCCC1,-1,-36%,2%,29%,-23%,6%
CCCCCCCCCCCOc1ccc(C(=O)O)cc1,2,5%,.,.,.,.
O=C(COc1ccccc1C(=O)Nc1ccccc1)NC(=O)NCc1ccco1,3,?,.,.,.,.
CNC(=O)c1ccc(NC(=O)CCc2ncc(-c3ccccc3F)o2)cc1,-1,1%,.,.,.,.
COc1ccc(Cc2noc(CN3CCN(c4ccc(Cl)cn4)CC3)n2)cc1OC,0,0%,0%,-12%,26µM*,6%
CCn1c(SCc2nc(-c3cccs3)no2)nnc1-c1c[nH]c2ccccc12,-6,39%,-1%,?,18µM*,2%
COc1cc(C2CC(=O)N3CN(Cc4ccco4)CSC3=C2C#N)ccc1OCc1ccccc1 (stereo not given),2,25µM*,0%,0%,-2%,8%
N#CC1=C(S)N(c2ccc(F)cc2)C(c2ccco2)NC1=O (stereo not given),0,45µM*,0%,4%,6%,0%
O=C(CNc1cccc([N+](=O)[O-])c1)N/N=C/c1ccc([N+](=O)[O-])o1,-3,-3%,11%,-10%,-9%,1%
O=C(C=Cc1ccco1)c1cc(Cl)ccc1O,3,?,?,0%,7%,-3%
COc1ccc(Nc2cc(C)c3cc(C)ccc3n2)cc1,3,18µM*,.,.,.,.
CNC(=S)N/N=C(\C)c1ccc(Cl)c(Cl)c1,-6,40µM*,8%,0%,-2%,10%
CC(CN1CCOCC1)NS(=O)(=O)c1ccc(F)c(Cl)c1 (stereo not given),-5,11%,.,.,.,.
Cc1ccc(N2NC3(CCCCCC3)NC2=S)cc1,14,1µM*,.,.,.,.

# Screening data as filed in PubChem BioAssay.
